The results in this text go back to PubChem BioAssay (NCATS).

Inconclusive results are not listed. A call without a number means that no potency is given here. Calls of active or inactive are those of the source. The call rests on the fitted dose curve; in most records, active means well fitted inhibition curve with a large enough effect; inconclusive means small, poorly fitted or top-dose-only effect; inactive means flat fitted curve, though single readings scatter.
Potency means the concentration at half of the fitted maximal effect.

A short description of the test: qHTS for Inhibitors of Plasmodium falciparum (7G8) proliferation (AID 504316). Further: nearly all actives have a fitted effect of over 65% in size. The conditions noted are these: P. falciparum 7G8 in erythrocytes, SYBR Green DNA, 72 h; series mostly up to 6.7 µM. The text has this: Plasmodium falciparum is a virulent malarial parasite that kills 1-2 million people worldwide each year. Malaria not only inflicts tremendous suffering and morbidity on the human population, but has dramatically influenced the course of civilization with profound sociological and economic implications (Shah, S. 2010). Transmitted by mosquitoes, the sporozoite form of the parasite enters the blood stream to infect hepatocytes, where they become merozoites that infect red blood cells (erythrocytes). Within erythrocytes, merozoites begin a […] cycle of growth and division, after which the parasite is released to infect new red blood cells. Gametocytes, which form within erythrocytes as well, circulate in the bloodstream and are ingested by the mosquito, thereby completing the life cycle (see CDC website). To profile malarial lines for differential chemical responses and to identify inhibitors of malarial growth, an assay that measures P. falciparum growth and replication within erythrocytes was employed. This assay uses a DNA binding fluorescent dye (SYBR Green) to detect parasite DNA following cell lysis. Because mature erythrocytes lack DNA, only Plasmodium-derived DNA is detected. The P. falciparum line cp250, derived from a malarial isolate from Cambodia, (Mu, J., et al. 2010) was added to the panel of lines, Dd2, HB3, 7G8 and GB4 in this study. Laboratory of Assay Development and Screening Technology [ADST] and NIH Chemical Genomics Center [NCGC] Boston University, Chemistry Department, Center for Chemical Methodology and Library Development [CMLD-BU] NIH National Institute of Allergy and Infectious Diseases [NIAID]
ADST Assay Protocol Summary: The 1536-well SYBR Green viability assay was based on the method of Bennett et al (2004) and described previously in 1536-well format (Yuan J., et al. 2009). For screening 3 ul culture medium was dispensed into 1536 well black clear bottom plates (Aurora Biotechnologies) using a Multidrop Combi (Thermo Fisher Scientific Inc.), 23 nL compounds in DMSO were added by a pin transfer (Cleveland, P.H. and Koutz, P.J, 2005) using a pin tool-based delivery system (Kalypsys), and 5 ul of erythrocytes infected with P. falciparum one of five lines (cp250, Dd2, HB3, 7G8 or GB4, 0.3% parasitemia, 2.5% hematocrit final concentration) were added. The plates were incubated at 37C in a humidified incubator in 5% CO2 for 72 h, and 2 ul lysis buffer (20 mM Tris HCl, 10 mM EDTA, 0.16% saponin, 1.6% triton X, 10X SYBR Green I (supplied as 10,000X final concentration by Invitrogen) was added to each well. The plates were mixed for 25 sec with gentle shaking and incubated overnight at room temperature in the dark. The following morning, fluorescence intensity at 485(14) nm excitation and 535(25) nm emission wavelengths was measured on an EnVision (Perkin Elmer) plate reader. Plate reads were normalized relative to the control inhibitor (0.29 uM artemisinin) and vehicle (DMSO) wells present on each plate and then corrected by an algorithm using vehicle-only control plates at the beginning and end of the compound plate stack. References Shah, S. (2010). The Fever: how malaria has ruled humankind for 500,000 years. New York, Sarah Crichton Books. CDC web site, http://www.cdc.gov/malaria/about/biology/index.html Mu, J., Myers, R.A., Jiang, H., Liu, S., Ricklefs, S., Waisberg, M., Chotivanich, K., Wilairatana, P., Krudsood, S., White, N.J., et Plasmodium falciparum genome-wide scans for positive selection, recombination hot spots and resistance to antimalarial drugs Nature Genetics 2010, 42, pp 268-271 Bennett TN, Paguio, M., Gligorijevic, B., Seudieu, C., Kosar, A. D., Davidson, E., and Roepe, P. D. Novel, rapid, and inexpensive cell-based quantification of antimalarial drug efficacy Antimicrobial Agents Chemother. 2004, 48(5): pp 1807-10 Yuan J, Johnson RL, Huang RL, Wichterman J, Jiang HY, Hayton K, Fidock DA, Wellems TE, Inglese J, Austin CP, Su XZ. […]
Background: qHTS replaces the single test concentration by a dilution series.
Turning to `COc1cccc([C@@H]2Oc3ccc(Br)cc3C(=O)[C@@H]2OC(=O)Nc2cc(OC)c(OC)c(OC)c2)c1`, the Potency result was “inactive”.

For `c1ccc(-c2nc(-c3cccc4ccccc34)c(Nc3ccc4ccccc4c3)o2)cc1`, the Potency is 1.51 µM (active). With `COC(=O)C1=C(C(=O)OC)[C@@H]2Nc3ccccc3[C@@]23C[C@@H](C(=O)OC)N=C3N1`, the Potency entry was “inactive”. With `CCOC(=O)CCCNC(=O)N1CCc2nc(-c3ccc(OC)cc3C)c3c(c2C1)CO[C@@H](c1ccccc1)C3`, the Potency was 1.69 µM (active). As for `O=C(NS(=O)(=O)c1ccc(F)cc1)O[C@@H]1C(=O)c2cc(Br)ccc2O[C@H]1c1ccc2c(c1)OCO2`, the Potency entry was “inactive”. Take `COC(=O)C[C@H]1c2ccccc2[C@H]2C(=C[C@@H](C)[C@H]3C(=O)N(O)C(=O)[C@H]32)N1C(=O)OC`: the Potency result was “inactive”. Take `CCN1C(=O)N(C)[C@@H](c2ccccc2)C(C(C)=O)=C1C`: the Potency entry is “inactive”. Then `COCOc1c2c(c(OCOC)c3c(OCOC)cccc13)C(=NNS(C)(=O)=O)C1=C2CCCC1`, with 1.69 µM (active); and `CCOC(=O)CN1C(=O)N[C@@H](CCc2ccccc2)[C@@H](C(=O)OC)[C@H]1C`, with “inactive”.

On to `COc1ccc(O[C@H]2C=C[C@@H](c3ccccc3)O[C@H]2COC(=O)CCC(C)=NO[C@H](C)c2cn([C@H](CO)Cc3ccccc3)nn2)cc1`, for which the Potency is 1.51 µM (active). Turning to `COc1ccc([C@]23Cc4cc(C#N)ccc4[C@H](O2)c2c(cc(-c4ccccc4)oc2=O)O3)cc1`, the Potency is 1.35 µM (active). Turning to `COc1ccc(-c2nc3c(c4c2C[C@H](c2ccccc2)OC4)CN(S(=O)(=O)c2c(C)noc2C)CC3)c(C)c1`, the Potency was 1.69 µM (active).

Consider `CCCCC1=CC2=CC(=O)C(C)(OC(=O)CC)C(=O)C2=CN1CCCCO` (stereo not given), for which the Potency result is “inactive”. For the compound `CCOC(=O)CN1C(=O)N[C@@H](c2cccc(C(F)(F)F)c2)C(C(C)=O)=C1C`, the Potency result is “inactive”.

`COC/C=C/C1=CC2=CC(=O)C(C)(OC(=O)c3cnc4ccccc4n3)C(=O)C2=CN1CCOC` (stereo not given): the Potency entry was “inactive”. Regarding `C=CCN1c2ccccc2[C@]23C[C@@H](C(=O)OC)N(C(C)=O)C2=NC(C(=O)OC)=C(C(=O)OC)[C@H]13`, the Potency entry was “inactive”. For `COC(=O)CC=C[C@@H](C)[C@H](OC)c1cc(F)ccc1Br`, the Potency result is “inactive”. Then `COCCN1C(=O)N[C@@H](c2cccc(F)c2)C(C(=O)OC)=C1C`, with “inactive”; and `CCCCC1=CC2=CC(=O)C(C)(OC(=O)CC)C(=O)C2=CN1Cc1ccc2c(c1)OCO2` (stereo not given), with “inactive”; and `CCCCS(=O)(=O)N1C2=NC(C(=O)OC)=C(C(=O)OC)[C@@H]3N(Cc4ccccc4)c4ccccc4[C@]23C[C@H]1C(=O)OC`, with 1.51 µM (active).

Turning to `CC1(OC(=O)C2CCCC2)C(=O)C=C2C=C(c3ccsc3)N(CCc3c[nH]c4ccccc34)C=C2C1=O` (stereo not given), the Potency result is “inactive”. Then `COC(=O)[C@@H](NC(=O)N1CCc2nc(COc3ccccc3)c3c(c2C1)CO[C@@H](C)C3)C(C)C`, with 1.69 µM (active); and `COC(=O)C1=C(C(=O)OC)[C@@H]2N(C)c3ccc(OC)cc3[C@@]23C[C@@H](C(=O)OC)N(S(=O)(=O)c2ccc4c(c2)OCCN4C)C3=N1`, with “inactive”.

Turning to `COC(=O)N1CCc2cc(OC)c(OC)cc2C1Cc1ccc(OC)cc1` (stereo not given), the Potency result was “inactive”. Then `CC(C)CN1C=C2C(=O)C(C)(OC(=O)CCc3ccccc3)C(=O)C=C2C=C1c1ccc(C#N)cc1` (stereo not given), with “inactive”; and `COC(=O)N1C(C)=Cc2ccccc2C1C/C(C)=C/C(C)=O` (stereo not given), with “inactive”. Turning to `COc1ccc(C=CC2=CC3(C)CC2(C)C(c2ccc(OC)cc2)CC3=O)cc1` (stereo not given), the Potency is 1.69 µM (active).

For `C[C@@H](c1ccccc1)N1C(=O)[C@@H]2[C@H]3[C@H](O)[C@H](O)CC(=NNC(=O)OCc4ccccc4)[C@@H]3CC[C@H]2C1=O`, the Potency result is “inactive”. As to `CCN(CC)CCCN1C=C2C(=O)C(C)(OC(=O)CCC(=O)OC)C(=O)C(Br)=C2C=C1c1ccc(OC)cc1` (stereo not given), the Potency result is “inactive”.

`COC/C=C/C1=CC2=CC(=O)C(C)(OC(=O)c3cnc4ccccc4n3)C(=O)C2=CN1Cc1ccc2c(c1)OCO2` (stereo not given): the Potency result was “inactive”. For the compound `CC#CCN1c2ccccc2[C@]23C[C@@H](C(=O)OC)N(C(=O)c4cccs4)C2=NC(C(=O)OC)=C(C(=O)OC)[C@H]13`, the Potency entry is “inactive”. With `COC(=O)[C@@H](NC(=O)N1CCc2nc(-c3ccc(OC)cc3C)c3c(c2C1)CO[C@@H](c1ccccc1)C3)C(C)C`, the Potency is 1.69 µM (active). Regarding `CC1COc2ccccc2C1=O` (stereo not given), the Potency was 1.69 µM (active). In the case of `COC(=O)CCC(=O)OC1(C)C(=O)C2=CN(CCCCO)C(c3ccc(OC)cc3)=CC2=C(Br)C1=O` (stereo not given), the Potency result is “inactive”. On to `COC(=O)N[C@@H](c1cccc(C)c1)C(C(C)=O)C(=O)OC` (stereo not given in full), for which the Potency entry was “inactive”. As to `CCOC(=O)CN1C(=O)N[C@@H](c2cccc(C(F)(F)F)c2)[C@H](C(=O)OC)[C@H]1C`, the Potency result was “inactive”.

`CC(=O)OC[C@H]1O[C@H](C#Cc2ccc(C(C)(C)C)cc2)C=C[C@H]1OC(C)=O`: the Potency was 1.69 µM (active). Regarding `CCCNC(=O)N1C2=NC(C(=O)OC)=C(C(=O)OC)[C@@H]3N(C)c4ccccc4[C@]23C[C@H]1C(=O)OC`, the Potency result was “inactive”.

On to `COC(=O)CCC(=O)OC1(C)C(=O)C2=CN(C3CCCC3)C(c3ccc(OC)cc3)=CC2=C(Br)C1=O` (stereo not given), for which the Potency result is “inactive”. Regarding `CC(C)(C)N1C(=O)[C@@H]2[C@H]3[C@H](O)[C@H](O)CC(=NOCc4ccccc4)[C@H]3CC[C@H]2C1=O`, the Potency result was “inactive”.
